G9a block = G9a (human) methyltransferase inhibition. Q96KQ7. G9a H3K9 monomethylation, AlphaScreen, 2 h. Potency, µM (highest dose often 102 µM), without a hit: at the top dose activity, negative = inhibition, most hits filed as inhibitors. hit rate 8.8% among 350,000. AID 504332; also: % is scaled to controls: 0 for no effect and ±100 for the full control effect; nearly all actives have a fitted effect of over 75% in size
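Step 1: enzyme (final 20 nM) with compound, 15 min RT. Step 2: substrate peptide 500 nM and SAM 20 uM, 2 h RT. Step 3: anti-H3K9me1 antibody and AlphaScreen beads, 10 min, then plate read.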
BAZ2B block = inhibitors of human BAZ2B bromodomain; AID 504333; Potency, µM (series often up to 114 µM), for inactives: top-dose activity change, negative = inhibition, actives largely listed as inhibitors; AlphaScreen BAZ2B-H3K14Ac peptide displacement; Q9UIF8; hit rate 4.4% among 360,000; also: % is scaled to controls: 0 for no effect and ±100 for the full control effect; nearly all actives have a fitted effect of over 60% in size
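AlphaScreen luminescence quantifies BAZ2B engagement of H3K14Ac peptide; the protein and biotinylated peptide are both at 50 nM final, buffer PBS pH 7.4 with 0.01% Tween-20, all steps at room temperature.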
VDR inhibitor = blocks the human vitamin D receptor; P11473; VDR-SRC2-3 peptide fluorescence polarization, 2 h; Potency, µM, for the others: max response, negative = inhibition, hits mostly inhibitors; hit rate 0.93% among 400,000; AID 504847; also: % is scaled to controls: 0 for no effect and ±100 for the full control effect
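Reagent solutions, kept cold and dark, are dispensed first; compounds are then pinned in at 23 nl, plates briefly spun, and incubated 2 h at ambient temperature. Inhibition of VDR–SRC2-3 peptide binding is read by fluorescence polarization.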
PLK1 PBD inh = PLK1 (human) polo-box domain binding inhibition | P53350 | Plk1 PBD binding of FITC phosphopeptide, fluorescence polarization | Potency, µM, for the others: max response, negative = inhibition, actives largely listed as inhibitors | hit rate 2.8% among 360,000 | AID 720504; also: series mostly up to about 57 µM; % is scaled to controls: 0 for no effect and ±100 for the full control effect; nearly all actives have a fitted effect of over 65% in size
JMJD2A Tudor = blocks the human JMJD2A Tudor domain; O75164; AlphaScreen JMJD2A-Tudor / H3K4me3 peptide binding; Potency, µM (series often up to 114 µM), without a hit: at the top dose activity change, negative = inhibition, actives largely listed as inhibitors; hit rate 4.4% among 390,000; AID 504339; also: % is scaled to controls: 0 for no effect and ±100 for the full control effect; nearly all actives have a fitted effect of over 50% in size
HP1b binding inh = HP1-beta chromodomain-methylated histone interaction inhibition | P83916 | AlphaScreen HP1-beta / biotin-H3K9me3 peptide binding | Potency, µM (titrated, usually from 114 µM), without a hit: at the highest dose activity change, negative = inhibition, most hits filed as inhibitors | hit rate 0.56% among 390,000; also: nearly all actives have a fitted effect of over 70% in size
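AlphaScreen: HP1-beta (50 nM) preformed 30 min with biotin-H3(1-18)K9me3 peptide (50 nM) in PBS pH 7.4, 0.01% Tween-20. Compound added for 30 min at RT, then streptavidin donor/nickel chelate acceptor beads (10 ug/mL) for 30 min.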
* marks the source's active call; other numbers are inactive results; ? = inconclusive; nt = not tested or not shown; [ ] = remark or other dose. Sampled rows, rich in hits. Any-hit rate of the full collection: about 11%. Calls follow the shape of the dose curve; as a rule, active = well fitted curve in the direction sought with a large enough effect; inconclusive = small, poorly fitted or top-dose-only effect, or another doubt; inactive = no such curve, though single readings can be large; an effect the other way counts as inactive or inconclusive. Potency is read from the fitted curve at half-maximal effect.

SMILES	G9a block	BAZ2B block	VDR inhibitor	PLK1 PBD inh	JMJD2A Tudor	HP1b binding inh
N#Cc1cccc(NC(=O)N2CCCC3(CCN(C(=O)c4cc(C(F)(F)F)cc(C(F)(F)F)c4)CC3)C2)c1	-1%[12.7 µM]	nt	-6%	nt	nt	nt
O=C(Cn1cncn1)N/N=C/c1ccccc1O	nt	79µM*	19%	-5%	56µM*	45%
O=C(CN1C(=O)CCC1=O)NNc1ccc2ccccc2c1	8.9µM*	-16%	-13%	-21%	-20%	32%
COc1ccccc1-c1cc2nc(-c3ccccc3)cc(N3CCN(C(=O)c4ccoc4)CC3)n2n1	nt	nt	nt	-12%	nt	nt
CN1CCN(c2ncc3ncc(=O)n(Cc4cccs4)c3n2)CC1	-4%[12.7 µM]	nt	0%	nt	nt	nt
N#C/C(=C\c1ccc(-c2ccccc2C(=O)O)o1)c1nc2ccccc2[nH]1	40µM*	79µM*	?	?	20µM*	5%
CCN(C(=O)c1c(C)oc2ncn(CC(C)C)c(=O)c12)c1cccc(Cl)c1	-25%[59 µM]	12%[57.1 µM]	7%	nt	-14%	19%
COc1cc2c(C(=O)Nc3cc(OC)c(OC)c(OC)c3)cn(C)c(=O)c2cc1OC	-3%[59 µM]	0%	-1%	nt	-13%	23%
COCCn1c(C)cc(/C=C(\C#N)C(=O)OCC(=O)N(C)c2c(N)n(Cc3ccccc3)c(=O)[nH]c2=O)c1C	4%[12.7 µM]	-5%	-5%	-7%	-32%	9%
COc1ccccc1-c1nccc(N2CCN(C)CC2)n1	6%[0.501 µM]	nt	11%	nt	nt	nt
CCOc1ccc(CCNC(=O)COC(=O)c2ccc(Br)o2)cc1OCC	?	-8%	-5%	-9%	-11%	3%
CCNC(=S)Nc1ccc2cn[nH]c2c1	15%[59 µM]	2%	2%	24µM*	-15%	40%
COc1ccc(N2CCN(C(=O)CCC(=O)N3CCOc4ccc(C)cc43)CC2)cc1	nt	-8%	4%	-10%	?	-10%
COc1cc(NC2=Nc3cccc4cccc2c34)cc(OC)c1OC	50µM*	50µM*	-6%	0%	?	?
CC1(C)CC(CC(=O)Nc2ccccn2)C(=O)O1 (stereo not drawn)	-3%[59 µM]	5%	3%	4%	-19%	7%
CCC(=O)Oc1cc(C(C)(C)C)cc2cc(-c3nc(-c4ccc(OC)cc4OC)no3)c(=O)oc12	38%[59 µM]	5%	18%	nt	-7%	45%
CSc1nnc(NC(=O)c2ccc3c(c2)OCO3)s1	28µM*	-3%	?	-12%	-21%	40%
COc1ccccc1COCC(O)CNCCc1ccc(C(F)(F)F)cc1 (stereo not drawn)	4µM*	25µM*	24%	-3%	79µM*	-22%
COc1cc(/C=C2\NC(=O)NC2=O)cc(Br)c1OC	80%	-2%	2%	-4%	-7%	2%
C[C@H](NC(=O)N1CCn2c1nc1ccccc12)C(=O)NCCc1ccccc1	21%[0.0925 µM]	-12%	-15%	0%	-15%	40%
CC(CCc1ccco1)NC(=O)CSc1cc(=O)n(C)c2ccccc12 (stereo not drawn)	?	-35%	0%	-10%	-14%	14%
COc1ccc(-c2nc3cnc(N4CCNCC4)nc3n(Cc3cccs3)c2=O)cc1	-7%[0.501 µM]	nt	72%	nt	nt	nt
COc1ccc(CC(=O)NCC(c2ccc(Cl)cc2)N2CCOCC2)cc1 (stereo not drawn)	1%[59 µM]	-15%	8%	nt	-15%	16%
Cc1cc(C)n2nc(CC(=O)NNC(=O)COc3ccccc3)nc2n1	25µM*	-9%	12%	-10%	-3%	35%
CCN(CC)CCOc1ccccc1C(C)=O	11µM*	50µM*	33%	-12%	18µM*	?
SMILES	G9a block	BAZ2B block	VDR inhibitor	PLK1 PBD inh	JMJD2A Tudor	HP1b binding inh
Cc1cc([N+](=O)[O-])c(C)cc1-c1ccc(/C=N/n2cnnc2)o1	?	-23%	-1%	-10%	-28%	3%
CC(C)(C)NC(=O)C(=O)NCCC1=CCCCC1	21%	-7%	-4%	21µM*	-31%[57.1 µM]	?
O=C(N/N=C/c1ccccc1Br)c1cccc(S(=O)(=O)N2CCOCC2)c1	-14%[12.7 µM]	4%	55%	0%	-20%	36%
CC12OC1C1(O)CCCC1=CC2=O (stereo not drawn)	nt	-6%[57.1 µM]	nt	nt	nt	nt
CCC(Sc1nnc(C)n2c1cc1sccc12)C(=O)Nc1ccccc1F (stereo not drawn)	-26%[59 µM]	-10%	14%	nt	0%	42%
CCOc1cc(N2CCOCC2)c(OCC)cc1NC(=O)CSc1ncccc1C(=O)O	nt	nt	7%	-4%	-3%	14%
CC(C)CC1=NN(C(=O)c2ccncc2)C(O)(C(F)(F)F)C1 (stereo not drawn)	2%	1%	?	24µM*	40µM*	10%
Cc1cccc(CN2C(=O)c3ccccc3Sc3ccc(C(=O)NC4CCCCC4)cc32)c1	5%[59 µM]	23%	-7%	nt	-26%	66%
COc1ccccc1CN(Cc1cccnc1)S(=O)(=O)c1ccc(-n2cnnn2)c(OC)c1	8%	-1%	7%	1%	-11%	-7%
CCC(CC)C(=O)Nc1ccc(C(=O)OCc2cc(=O)n3nc(C4CC4)sc3n2)cc1	27%[59 µM]	-14%	8%	nt	-5%	10%
COc1ccccc1NS(=O)(=O)c1cc(NC(=O)c2sccc2C)ccc1N1CCCC1	3.5µM*	-31%	89µM*	6.7µM*	-18%	?
COc1cc(OC)c2c(-c3ccccc3)cc(=O)oc2c1C(CC(=O)N1CCN(c2ccccc2)CC1)c1ccc(N(C)C)cc1 (stereo not drawn)	?	8.9µM*	-5%	0%	6.3µM*	?
Cc1c(Cl)cccc1NC(=S)NNc1ncc(C(F)(F)F)cc1Cl	71µM*	-6%	-26%	-10%	-31%	-12%
O=C(/C=C/c1ccco1)NC(=S)Nc1ccccn1	?	56µM*	-9%	?	79µM*	-25%
CC1CN(c2ccc(NC(=S)Nc3ccc(N4CC(C)OC(C)C4)cc3)cc2)CC(C)O1 (stereo not drawn)	45µM*	-33%	0%	-3%	-19%	31%
CCCCN(CCO)CCCC	9%[0.501 µM]	-5%	0%	1%	0%	36%
O=C(c1ccccc1)[C@@H]1[C@@H](C(=O)c2ccc(F)cc2)[C@@]2(C(=O)Nc3ccccc32)[C@H]2c3ccccc3C=CN12	13µM*	-36%	?	-15%	-30%	23%
CCOC(=O)c1cc2sc(C)cc2n1CCCN1C(=O)c2ccccc2C1=O	-5%[59 µM]	-29%	-9%	-1%	-17%	42%
CS(=O)(=O)c1ncc(Cl)c(C(=O)N2CCN(c3cccc(Cl)c3)CC2)n1	13µM*	?	?	nt	-17%	32%
O=C(NCCCn1ccnc1)C(=O)NCC1OCCN1S(=O)(=O)c1ccc(Cl)cc1 (stereo not drawn)	-14%	13µM*	13%	-6%	79µM*	24%
O=C1C(=C(c2ccccc2)c2ccccc2)Nc2ccccc21	-147%[59 µM]	11µM*	-2%	1%	28µM*	16µM*

Screening data deposited in PubChem by National Center for Advancing Translational Sciences (NCATS).
